Assay results reported in paper PMC5540273 (PLoS ONE, 2017).

Tested on: FLT3-autoinhibited
Details: concentration: 1 μM, replicates: in singlicate; n = 1
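Further: KINOMEscan kinase panel screen.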

Compound | %Inh
CN1CCN(Cc2cccc(-c3ccc4c(Nc5ccc(Oc6ccccc6)cc5)ccnc4c3)c2)CC1 [GW578342] | 36%
Nc1ncc(-c2ccc3nccc(-c4ccncc4)c3c2)cc1S(=O)(=O)N1CCOCC1 [GSK1627798] | 0%
CN(C)S(=O)(=O)c1cc(-c2ccc3nccc(-c4cccc(S(N)(=O)=O)c4)c3c2)cnc1N [GSK1669921] | 19%
CCn1c(-c2nonc2N)nc2c(C#CC(C)(C)O)ncc(OCCCCN)c21.O=C(O)C(F)(F)F.O=C(O)C(F)(F)F [GSK507274] | 0%
Cc1ccc(C)c(NC(=O)NC2CCN(c3ccnc(Nc4ccc(F)cc4)n3)C2)c1 (stereo not drawn) [GSK1379720] | 0%

Tested on: FLT3
Details: concentration: 1 μM, replicates: in singlicate; n = 1

Compound | %Inh
Cn1cc(-c2[nH]c3cc(NC(=O)[C@H](N)C4CCCCC4)cc4c3c2C=NNC4=O)cn1 | 100%
O=C(Nc1ccccc1F)NC1CCN(c2ccnc(Nc3ccc(F)cc3)n2)CC1 [GSK1379800] | 0%
Cc1ccc(F)c(C(=O)Nc2cccc(-c3nn4ccccc4c3-c3ccnc(Nc4cccc(F)c4)n3)c2)c1F [GSK361061] | 78%
O=C(O)C(F)(F)F.O=C(O)C(F)(F)F.O=c1[nH]ccc2nc(N[C@@H]3CCCNC3)nc(Nc3ccc(S(=O)(=O)N4CCOCC4)cc3)c12 [GSK2177277] | 99.3%
CN1CCN(CCCNc2nccc(-c3c(-c4ccc(F)cc4)nn4cc(C(F)(F)F)ccc34)n2)CC1 [GW621581] | 0%
CSc1cccc2c(-c3ccncn3)c(-c3ccc(F)cc3)nn12 [GW514786] | 5%
O=C(Nc1cccc(-c2nn3ccccc3c2-c2ccnc(Nc3cccc(C(F)(F)F)c3)n2)c1)c1c(F)cccc1F [GSK292658] | 62%
COc1ccc(Nc2nccc(N3CCC(NC(=O)Nc4cccc(OC)c4)C3)n2)cc1 (stereo not drawn) [GSK1379742] | 35%
Cc1cccc(NC(=O)Nc2ccc(Oc3ncnc4ccn(C)c34)cc2)c1 | 100%
O=C(NC1CCN(c2ccnc(Nc3ccc(F)cc3)n2)C1)c1cc2ccccc2s1 (stereo not drawn) [GSK1379716] | 0%
O=c1[nH]cc(-c2ccc(N3CCOCC3)cc2)c2sc(-c3cn[nH]c3)cc12 [GSK2276055] | 0%
Nc1ncc(-c2cccnc2)c2scc(-c3ccc4c(c3)CCN4C(=O)Cc3ccccc3)c12 [GSK683281] | 83%
O=C(Nc1cccc(Oc2ccc3nc(NC(=O)C4CC4)cn3n2)c1)c1ccccc1C(F)(F)F | 20%
Cl.Cl.NCC(NCc1ccc(-c2ccnc3[nH]ccc23)s1)c1ccccc1 (stereo not drawn) [GSK1321565] | 75%
COc1ccc(CNC(=O)NC2CCN(c3ccnc(Nc4ccc(F)cc4)n3)CC2)cc1 [GSK1379788] | 0%
CCn1c(-c2nonc2N)nc2c(C#CC(C)(C)O)nc(OC[C@H](N)c3ccccc3)cc21 [GSK943949] | 3%
CN(c1ccc(NC(=O)Nc2cc(C(F)(F)F)ccc2F)cc1)c1ccnc(Nc2ccc(S(N)(=O)=O)cc2)n1 [GW809893] | 98.6%
O=C(Nc1n[nH]c2nc(-c3ccc(O)cc3)ccc12)C1CC1 [SB-710363] | 82%
O=C(Nc1cccc(-c2nn3ccccc3c2-c2ccnc(Nc3cccc(F)c3)n2)c1)c1c(F)ccc(F)c1Cl [GSK357952] | 51%

Compound | %Inh
Nc1ncnc2c1nc(-c1ccccc1)n2-c1ccccc1 [SKF-97293] | 20%
Cc1cccc(Nc2nc(N[C@H]3CCNC3)ncc2C(N)=O)c1.Cl [GSK2197149] | 80%
COc1cccc(C2=C(Nc3ccc(Cl)c(C(=O)O)c3)C(=O)NC2=O)c1 [SB-390769] | 0%
COc1cc(Nc2nccc(-c3c(-c4cccc(NC(=O)c5c(F)cccc5F)c4)nn4ccccc34)n2)cc(OC)c1OC [GSK323521] | 98.4%
CC(=O)Nc1nc2cnc(Nc3cc(NC(=O)c4cccc(C5(C#N)CC5)c4Cl)ccc3C)nc2s1 | 0%
c1ccc(Oc2ccc(Nc3ccnc4cc(-c5ccc(CNCCN6CCOCC6)o5)ccc34)cc2)nc1 [GW567145] | 91%
CNC(=O)c1ccccc1Nc1nc(Nc2ccc(N3CCOCC3)cc2)ncc1Cl.Cl [GSK1576028] | 99.3%
Cl.Cl.NCC(NC(=O)c1cc(-c2ccccc2)c(-c2ccnc3[nH]ccc23)s1)c1ccccc1 (stereo not drawn) [GSK1321561] | 0%
Fc1ccc(-c2ncn(C3CCNCC3)c2-c2ccnc(Oc3ccc(-c4ccccc4)cc3)n2)cc1 [SB-245391] | 14%
Cn1cc(-c2ccc3c(c2)CCN3C(=O)Cc2cccc(F)c2)c2c(N)ncnc21 [GSK2603358] | 66%
COc1cc(Nc2nccc(N3CCC(NC(=O)c4cc5ccccc5s4)C3)n2)cc(OC)c1OC (stereo not drawn) [GSK1379760] | 33%
CC(=O)N1CCN(c2ccc(Nc3nccc(-c4sc(C(C)C)nc4-c4cccc(NS(=O)(=O)c5cccc(Cl)c5)c4)n3)cn2)CC1 [GSK1660437] | 33%
COc1cc(Nc2ncc3c(C)nc(-c4cc5ccccc5[nH]4)n3n2)cc(OC)c1OC [GW869516] | 96.3%
CN1CCN(Cc2cccc(-c3ccc4c(Nc5ccc(Oc6ccccc6)cc5)ccnc4c3)c2)CC1 [GW578342] | 93.2%
Nc1ncc(-c2ccc3nccc(-c4ccncc4)c3c2)cc1S(=O)(=O)N1CCOCC1 [GSK1627798] | 0%
CN(C)S(=O)(=O)c1cc(-c2ccc3nccc(-c4cccc(S(N)(=O)=O)c4)c3c2)cnc1N [GSK1669921] | 1%
CCn1c(-c2nonc2N)nc2c(C#CC(C)(C)O)ncc(OCCCCN)c21.O=C(O)C(F)(F)F.O=C(O)C(F)(F)F [GSK507274] | 0%
Cc1ccc(C)c(NC(=O)NC2CCN(c3ccnc(Nc4ccc(F)cc4)n3)C2)c1 (stereo not drawn) [GSK1379720] | 0%
